Assay results reported in PubChem BioAssay.
Active and inactive are the calls of the source.

Columns and labels:
[1] = binders of probe aFSTL3 on microarray, primary screen, stem cell growth factor project, biochemical, small-molecule microarray, fluorescence 635/667 (AID 1064); details: higher = more signal;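 note: measures binding of the biotinylated anti-FSTL3 antibody to printed compounds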
[2] = binders from COS7 lysate, DM2A8 probe, primary screen, torsin A project, cell lysate, small-molecule microarray, fluorescence 635/667 (AID 1065); details: higher = more signal, COS7 lysate expressing mutant human TOR1A
[3] = binders of probe aFGF2 on microarray, primary screen, stem cell growth factor project, biochemical, small-molecule microarray, fluorescence 635/667 (AID 1067); details: higher = more signal;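 note: measures binding of biotinylated aFGF2 protein to printed compounds on slides; z-score merges feature fluorescence and signal-to-noise across triplicate slides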
[4] = binders of probe aFGF10 on microarray, primary screen, stem cell growth factor project, biochemical, small-molecule microarray, fluorescence 635/667 (AID 1071); details: higher = more signal;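 note: score merges 667 nm spot intensity and signal to noise from triplicate slides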
[5] = biological target: Neurogenic locus notch homolog protein 2 (Homo sapiens) (UniProt Q04721); assay: Notch2 binders on small-molecule microarrays, primary screen, biochemical, small-molecule microarray, 635 nm fluorescence, stem cell growth factors (AID 1073); details: Notch2 binding, higher = more signal
[6] = biological target: Pro-neuregulin-1, membrane-bound isoform (Homo sapiens) (UniProt Q02297); assay: NRG1 binders on small-molecule microarrays, primary screen, psychiatric disease protein project, biochemical, small-molecule microarray, fluorescence 635/667 (AID 1075); details: NRG1 binding, 635 nm fluorescence, higher = more signal;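 note: score combines 667 nm spot fluorescence with signal to noise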
[7] = test system: Neuregulin-1 EGF-like domain; assay: binders of neuregulin-1 EGF-like domain, primary screen, biochemical, small-molecule microarray, 635 nm fluorescence (AID 1081); details: small-molecule microarray binding, higher = more signal;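 note: binding of the protein to compounds printed on small-molecule microarray slides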
[8] = FRG1 promoter luciferase signal modulators, primary screen, FRG1 inhibition for FSHD, cell-based, C2C12 myotubes, firefly/Renilla luciferase, luminescence (AID 1084); details: higher = more signal, called active from +8 up or from −8 down
[9] = binders of probe aFST on microarray, primary screen, stem cell growth factor project, biochemical, small-molecule microarray, fluorescence 635/667 (AID 1086); details: higher = more signal;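 note: score merges 667 nm fluorescence with signal-to-noise of each printed compound spot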
[10] = binders of probe aHhip on microarray, primary screen, stem cell growth factor project, biochemical, small-molecule microarray, fluorescence 635/667 (AID 1087); details: higher = more signal;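 note: score merges spot fluorescence at 667nm with spot signal to noise ratio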

Neurogenic locus notch homolog protein 2 (Homo sapiens), sequence (Q04721 whole entry, looked up, canonical isoform): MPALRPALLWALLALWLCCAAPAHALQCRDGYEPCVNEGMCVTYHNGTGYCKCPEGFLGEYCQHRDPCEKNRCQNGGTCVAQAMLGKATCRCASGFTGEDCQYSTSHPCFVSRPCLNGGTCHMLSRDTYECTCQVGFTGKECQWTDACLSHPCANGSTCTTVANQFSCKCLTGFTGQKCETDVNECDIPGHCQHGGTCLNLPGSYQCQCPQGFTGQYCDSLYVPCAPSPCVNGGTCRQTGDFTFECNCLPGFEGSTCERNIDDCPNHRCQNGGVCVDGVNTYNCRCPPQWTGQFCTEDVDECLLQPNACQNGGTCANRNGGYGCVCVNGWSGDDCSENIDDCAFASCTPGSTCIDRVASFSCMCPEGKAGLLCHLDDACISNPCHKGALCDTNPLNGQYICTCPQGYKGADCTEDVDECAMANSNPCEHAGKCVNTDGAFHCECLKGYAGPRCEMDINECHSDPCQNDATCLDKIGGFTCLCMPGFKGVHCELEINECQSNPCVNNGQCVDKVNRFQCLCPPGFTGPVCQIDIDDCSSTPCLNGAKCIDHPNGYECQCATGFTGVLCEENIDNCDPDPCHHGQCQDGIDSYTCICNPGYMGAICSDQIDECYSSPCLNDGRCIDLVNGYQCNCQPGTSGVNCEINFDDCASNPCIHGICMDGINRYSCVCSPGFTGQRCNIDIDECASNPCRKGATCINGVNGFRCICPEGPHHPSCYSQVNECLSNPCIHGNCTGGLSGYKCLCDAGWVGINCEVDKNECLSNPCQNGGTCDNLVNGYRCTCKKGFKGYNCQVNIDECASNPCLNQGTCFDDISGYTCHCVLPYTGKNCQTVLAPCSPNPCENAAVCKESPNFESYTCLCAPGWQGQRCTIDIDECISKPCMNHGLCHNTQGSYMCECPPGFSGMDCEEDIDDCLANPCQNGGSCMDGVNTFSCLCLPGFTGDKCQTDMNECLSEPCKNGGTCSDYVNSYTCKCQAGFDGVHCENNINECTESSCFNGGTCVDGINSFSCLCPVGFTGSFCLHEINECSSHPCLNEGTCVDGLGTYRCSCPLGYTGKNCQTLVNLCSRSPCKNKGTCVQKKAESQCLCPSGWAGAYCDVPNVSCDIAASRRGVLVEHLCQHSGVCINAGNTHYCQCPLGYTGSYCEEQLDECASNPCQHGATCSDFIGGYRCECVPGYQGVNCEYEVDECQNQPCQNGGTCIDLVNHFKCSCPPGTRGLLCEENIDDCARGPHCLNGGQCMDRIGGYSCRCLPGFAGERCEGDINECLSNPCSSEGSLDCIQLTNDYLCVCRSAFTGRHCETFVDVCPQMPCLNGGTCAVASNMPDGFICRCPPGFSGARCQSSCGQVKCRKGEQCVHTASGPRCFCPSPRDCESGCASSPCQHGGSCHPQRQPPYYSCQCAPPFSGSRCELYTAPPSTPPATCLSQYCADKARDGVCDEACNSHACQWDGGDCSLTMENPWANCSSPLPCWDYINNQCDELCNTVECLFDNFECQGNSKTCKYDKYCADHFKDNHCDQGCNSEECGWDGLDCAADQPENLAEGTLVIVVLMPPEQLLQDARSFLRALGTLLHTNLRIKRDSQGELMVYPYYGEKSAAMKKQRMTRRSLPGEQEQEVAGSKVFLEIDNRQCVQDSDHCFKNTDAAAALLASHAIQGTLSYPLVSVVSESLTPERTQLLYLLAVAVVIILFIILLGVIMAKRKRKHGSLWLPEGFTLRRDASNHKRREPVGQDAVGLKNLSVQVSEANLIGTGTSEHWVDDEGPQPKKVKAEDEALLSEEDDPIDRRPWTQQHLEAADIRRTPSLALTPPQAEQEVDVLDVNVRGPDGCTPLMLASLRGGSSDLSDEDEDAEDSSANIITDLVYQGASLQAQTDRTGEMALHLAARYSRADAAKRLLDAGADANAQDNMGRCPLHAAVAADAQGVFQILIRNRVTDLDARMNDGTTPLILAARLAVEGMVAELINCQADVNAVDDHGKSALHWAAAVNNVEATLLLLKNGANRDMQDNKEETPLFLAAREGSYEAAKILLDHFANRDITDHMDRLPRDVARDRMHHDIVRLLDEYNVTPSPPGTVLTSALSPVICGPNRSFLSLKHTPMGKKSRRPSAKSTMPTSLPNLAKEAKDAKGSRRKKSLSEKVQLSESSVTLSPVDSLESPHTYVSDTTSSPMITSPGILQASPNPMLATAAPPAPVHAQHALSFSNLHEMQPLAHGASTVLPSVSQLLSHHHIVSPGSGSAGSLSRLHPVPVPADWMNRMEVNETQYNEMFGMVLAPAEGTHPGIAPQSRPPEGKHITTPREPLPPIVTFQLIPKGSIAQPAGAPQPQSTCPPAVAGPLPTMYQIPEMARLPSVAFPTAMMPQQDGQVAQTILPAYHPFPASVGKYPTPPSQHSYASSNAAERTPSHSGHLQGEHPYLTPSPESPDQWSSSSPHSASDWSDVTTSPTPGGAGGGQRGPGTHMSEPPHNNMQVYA
Pro-neuregulin-1, membrane-bound isoform (Homo sapiens), sequence (Q02297 whole entry, looked up, the tested form may be a part, canonical isoform): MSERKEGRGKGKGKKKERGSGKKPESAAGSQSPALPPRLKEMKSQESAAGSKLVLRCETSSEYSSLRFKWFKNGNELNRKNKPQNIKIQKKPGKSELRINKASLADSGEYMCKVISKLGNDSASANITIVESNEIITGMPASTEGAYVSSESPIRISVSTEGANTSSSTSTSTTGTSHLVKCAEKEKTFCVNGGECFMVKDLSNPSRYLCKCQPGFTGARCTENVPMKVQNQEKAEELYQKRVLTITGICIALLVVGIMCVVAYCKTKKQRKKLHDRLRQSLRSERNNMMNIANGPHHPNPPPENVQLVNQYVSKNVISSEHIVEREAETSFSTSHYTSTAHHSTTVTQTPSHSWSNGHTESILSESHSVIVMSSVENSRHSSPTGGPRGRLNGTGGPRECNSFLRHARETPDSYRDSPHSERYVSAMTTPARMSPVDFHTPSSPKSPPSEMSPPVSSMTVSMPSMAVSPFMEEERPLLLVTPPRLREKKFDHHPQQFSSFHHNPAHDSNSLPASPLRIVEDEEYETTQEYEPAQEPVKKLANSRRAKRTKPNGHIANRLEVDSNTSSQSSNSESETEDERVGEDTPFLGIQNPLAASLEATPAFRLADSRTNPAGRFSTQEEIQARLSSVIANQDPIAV

SMILES | composite z-score [1] | composite z-score [2] | composite z-score [3] | composite z-score [4] | composite z-score [5] | composite z-score [6] | composite z-score [7] | z-score [8] | composite z-score [9] | composite z-score [10]
O=C1C[C@@](C(=O)NCCN2CCOCC2)(c2ccc([N+](=O)[O-])cc2)[C@@H](c2ccc(CO)cc2I)N1CC12CC3CC(CC(C3)C1)C2 | -0.168 | 0.47 | 0.0232 | 0.569 | 0.926 | 1.64 | 1.37 | -2.84 (inactive) | 0.45 | 0.192
NC(=O)N1C(=O)C2C(C1=O)C1C=C(c3ccc(CO)cc3)C2C(c2cccs2)N1Cc1cccc(OC(F)(F)F)c1 (stereo not given) | 0.677 | 0.639 | -0.0085 | 0.326 | -0.596 | 1.3 | 0.106 | -0.723 (inactive) | 0.322 | -0.0645
O=C(c1ccccc1)N1C(=O)[C@]2(COC(c3ccc(OCCCO)cc3)=N2)Cc2ccccc21 | 0.303 | 0.863 | 0.11 | 0.879 | 0.839 | 1.72 | 1.34 | 1.23 (inactive) | 0.647 | -0.266
C=C(CCCC)/C(=C/C[C@H](OC(=O)c1ccncc1)c1ccccc1OCCO)c1cnc2ccccc2c1 | -0.345 | 1.04 | -0.0544 | 0.706 | 0.965 | 0.424 | 1.05 | -0.756 (inactive) | 0.228 | 0.126
C=C(CCCC)/C(=C/C[C@@H](OC(C)=O)c1ccc(OCCO)cc1)c1cnc2ccccc2c1 | 0.0374 | 0.372 | -0.0598 | 0.242 | 0.913 | 0.952 | 1.01 | -1.51 (inactive) | -0.156 | -0.0618
COc1ccc(C#Cc2ccc3c(c2)[C@]2(C(=O)N3)[C@H](C(=O)Nc3nc4ccccc4s3)[C@H]3C(=O)O[C@H](c4ccccc4)[C@H](c4ccccc4)N3[C@@H]2c2ccc(O)cc2)cc1 | -0.433 | 0.923 | 0.0956 | 1.13 | 1.29 | 1.38 | 1.34 | 1.46 (inactive) | 1.36 | -0.511
COC(=O)[C@@]1(Cc2ccc(F)cc2)[C@H]2c3cc(C(=O)N(C)C)n(Cc4ccccc4)c3C[C@H]2CN1C(=O)c1ccccc1 | -0.0364 | -0.267 | 0.0103 | 0.314 | 1.58 | 1.32 | 0.337 | 0.403 (inactive) | 1.35 | 2.22
CC(C)[Si](C#Cc1ccc(Oc2ccccc2)cc1)(O[Si](C#Cc1ccc(Oc2ccccc2)cc1)(C(C)C)C(C)C)C(C)C | -0.496 | 0.253 | -0.133 | 0.967 | 0.766 | -0.0929 | 0.664 | -0.421 (inactive) | -0.0273 | -0.0994
CCCC[C@@H]1C[C@H]1[C@@H](NC(=O)c1ccco1)c1ccccc1C(F)(F)F | 2.82 | -0.108 | 0.806 | 0.0033 | 0.967 | 0.382 | -0.226 | 0.792 (inactive) | 2.87 | 3.61
CC(C)C(CO)N1C(=O)[C@@H]2C3C(=O)OCCC/C=C\[C@H]3OC23C=CCN(CCN2CCOCC2)C(=O)[C@@H]13 (stereo not given in full) | -0.364 | -0.306 | -0.116 | -0.294 | -0.853 | -0.197 | 0.366 | 1.3 (inactive) | -0.139 | 0.0623
CC(C)C(=C=CC[C@@H](O)c1ccc(OCCO)cc1)C[C@@H](O)c1ccccn1 | -0.149 | 0.651 | 0.0297 | 1.19 | 0.344 | -0.272 | 0.826 | 0.463 (inactive) | -0.0267 | -0.166
C=C(CCCC)/C(=C/C[C@@H](OC(=O)c1ccncc1)c1ccc(OCCO)cc1)c1cc(C(=O)OC)ccc1OC | -0.356 | 0.807 | -0.129 | 0.63 | -0.0009 | 0.382 | 1.01 | 5.07 (inactive) | -0.0132 | -0.217
NC(=O)NCC#Cc1ccc2c(c1)[C@]1(C(=O)N2)[C@H](C(N)=O)[C@H]2C(=O)O[C@H](c3ccccc3)[C@H](c3ccccc3)N2[C@@H]1c1ccc(O)cc1 | 1.41 | -0.0275 | -0.0413 | -0.166 | -0.723 | 1.14 | -0.22 | -0.0861 (inactive) | 0.752 | 1.15
CCCC[C@@H]1C[C@H]1[C@@H](NC(=O)c1ccccc1)c1ccc(C(=O)OC)cc1 | 1.37 | -0.0965 | -0.0273 | -0.282 | -0.547 | -0.273 | -0.544 | 0.191 (inactive) | -0.303 | 0.35
COC(=O)[C@@]1(Cc2ccc(OC)cc2)[C@@H]2C(=CC(=O)[C@H]2CC(=O)C(=O)N2CCCC2)CN1C(=O)c1ccccc1 | 0.156 | -0.601 | -0.0124 | 0.224 | 1.6 | 1.02 | 1.25 | 2.91 (inactive) | 1.1 | 1.41
C=C(C)[C@@H]1CC=C(C(O)C2C=CC3C(=O)N(c4ccccc4)C(=O)C3N2Nc2ccccc2)CC1 (stereo not given in full) | 1.08 | 0.881 | 0.364 | 0.929 | 1.26 | 1.57 | 1.28 | -0.441 (inactive) | 1.54 | 1.07
O=C1c2ccccc2[C@](Cc2ccccc2I)(C(=O)NCCN2CCOCC2)[C@H](c2ccc(CO)cc2)N1C1CCCCC1 | 0.446 | 0.473 | -0.0181 | 0.352 | 1.39 | 0.738 | 1.22 | -4.42 (inactive) | 1.19 | 0.259

SMILES | composite z-score [1] | composite z-score [2] | composite z-score [3] | composite z-score [4] | composite z-score [5] | composite z-score [6] | composite z-score [7] | z-score [8] | composite z-score [9] | composite z-score [10]
CCCCCN1CC=CC23O[C@@H]4/C=C\CCC(C)OC(=O)C4[C@H]2C(=O)N(C(C)CO)[C@@H]3C1=O (stereo not given in full) | -0.411 | -1.14 | -0.164 | -0.043 | -0.602 | 0.946 | 0.38 | -1.32 (inactive) | -0.258 | -0.268
CC(C)(C)OC(=O)CC[C@]1(C(=O)N2CCOCC2)N=C(c2ccc(OCCCO)cc2)O[C@H]1c1ccccc1N=[N+]=[N-] | 0.594 | 0.838 | 0.0376 | 0.402 | 1.48 | 1.63 | 1.28 | 1.71 (inactive) | 1.06 | 0.0515
O=C1O[C@@H](c2ccccc2)[C@@H](c2ccccc2)N2[C@@H](c3ccccc3OCCO)[C@]3(C(=O)Nc4ccccc43)[C@@H](C(=O)Nc3nc4ccccc4s3)[C@H]12 | 0.0741 | 0.581 | 0.0566 | 0.841 | 1.15 | 2.01 | 1.26 | -1.26 (inactive) | 0.247 | -0.329
CCOC(=O)C[C@H]1[C@H](OC(=O)c2ccc(C(=O)c3ccccc3)cc2)[C@@H](NC(=O)c2ccccc2)c2cc(OCCCO)ccc2N1C(=O)Cc1ccc(OC)cc1 | 0.0814 | 0.128 | -0.0502 | 0.153 | 0.12 | -0.126 | 0.532 | -1.09 (inactive) | 0.0512 | -0.0237
CC(C)NC(=O)[C@@H]1c2ccccc2C(=O)N(C2Cc3ccccc3C2)[C@H]1c1ccc(CO)cc1 | 0.351 | 0.329 | -0.0234 | 0.0799 | 0.526 | 0.634 | 0.998 | -0.943 (inactive) | 0.148 | -0.131
O=C(NCCO)C1=C[C@H](Oc2ccccc2I)[C@@H](O)[C@H](N(Cc2ccco2)C(=O)Cc2ccccc2)C1 | 0.0391 | 0.208 | -0.112 | 0.236 | 0.299 | -0.352 | -0.473 | 0.157 (inactive) | -0.0165 | 0.12
C[C@@]1([C@@H](NC(=O)c2ccc(-c3ccccc3)cc2)c2ccc(Cl)cc2)C[C@H]1C1CCCCC1 | 0.512 | 0.903 | 0.276 | 0.473 | 1.43 | 1.86 | 0.883 | -0.203 (inactive) | 0.893 | 0.133
C=CC(=C)[C@H]1Oc2ccccc2S(=O)(=O)N2CCC[C@@H]12 | 0.289 | 0.196 | -0.116 | -0.185 | -0.128 | -0.57 | -0.595 | -0.0188 (inactive) | 0.303 | -0.329
CN1C(=O)C2C=CC(C(O)C#Cc3ccccc3)N(N3CCCCC3)C2C1=O (stereo not given) | 0.819 | 1.34 | 0.454 | 0.762 | 1.44 | 1.19 | 1.19 | -0.995 (inactive) | 1.16 | -0.0655
COc1ccccc1CN1C(=O)c2ccccc2[C@@]2(Cc3ccccc3N(CC(C)C)C2=O)[C@@H]1c1ccc(CO)cc1 | -0.211 | -0.44 | -0.0543 | 0.134 | -0.304 | -0.0503 | -0.738 | -0.0845 (inactive) | -0.595 | -0.0994
C=CCOC(=O)[C@H]1[C@@H]2C(=O)O[C@@H](c3ccccc3)[C@@H](c3ccccc3)N2[C@@H](c2ccc(OCCOC(=O)[C@H]3C[C@H]4C(=O)N[C@@H](CCCCNC(C)=O)C(=O)N4[C@H]3c3cccc(OCCO)c3)cc2)[C@]12C(=O)Nc1ccccc12 | -0.0212 | 1 | -0.0723 | 0.732 | 0.279 | 0.786 | 1.11 | 1.12 (inactive) | -0.047 | -0.0994
O=C1[C@@]23C=C(Br)[C@H](C[C@@H]2CCOC3)[C@@]12CO2 | -0.655 | 0.113 | -0.103 | 0.283 | 0.306 | -0.213 | -0.1 | -0.413 (inactive) | -0.0444 | 0.0373
CC(C)C(O)C1C=CC2C(=O)NC(=O)C2N1Nc1ccc(Cl)cc1Cl (stereo not given) | 0.889 | 0.206 | -0.0675 | -0.0108 | 0.514 | 1.98 | 1.16 | -0.903 (inactive) | 0.464 | -0.0645
O=C1NC(=O)C2C1C=CC(C(O)c1cccs1)N2Nc1ccc(Cl)cc1Cl (stereo not given) | 0.709 | -0.232 | -0.0647 | 0.0409 | -0.0246 | 1.25 | 1.14 | 0.224 (inactive) | 0.0983 | -0.191
COc1ccc(CCNC(=O)[C@@]2(Sc3ccc(C)cc3)CC(=O)N(C(C)C)[C@@H]2c2ccc(CO)cc2I)cc1 | -0.0354 | -0.566 | 0.0376 | -0.341 | -0.83 | -0.387 | 0.31 | -0.132 (inactive) | 0.238 | -0.511
COC(=O)[C@]1(CCC(=O)OC(C)(C)C)N=C(c2ccc(OCCCO)cc2)O[C@@H]1c1ccccc1CN=[N+]=[N-] | 0.995 | -0.0569 | -0.0073 | 0.0301 | 0.53 | 0.971 | 1.14 | -3.06 (inactive) | 0.773 | -0.169
CC(=O)NCCCC[C@@H]1NC(=O)[C@@H]2C[C@H](C(=O)NCCCCCNC(=O)CS)[C@H](c3cccc(OCCO)c3)N2C1=O | -0.525 | -0.047 | -0.211 | 0.37 | 0.121 | -0.122 | 0.709 | 0.618 (inactive) | -0.195 | -0.212
